Inconclusive results are not listed. Where a call stands in place of a potency, no number is given. The source made the active and inactive calls. Calls follow the shape of the dose curve; as a rule, active = well fitted activation curve with a large enough effect in the signal ratio in the repeat runs (not every such curve was filed as active); inconclusive = weak or mixed curves, or effect the other way; inactive = flat fitted curve, though single readings scatter; the % refers to the signal ratio.
Potency is read from the fitted curve at half-maximal effect.

This experiment is described as follows: qHTS assay to identify small molecule agonists of the endoplasmic reticulum stress response signaling pathway (AID 1159516). As to conditions: ESRE-bla HeLa, ER stress beta-lactamase reporter, 5 h; series mostly up to 61 µM. The source says:
National Center for Advancing Translational Sciences [NCATS]
NIH Chemical Genomics Center [NCGC]
U.S. Environmental Protection Agency [EPA]
National Institutes of Environmental Health Sciences [NIEHS]
National Toxicology Program [NTP]
U.S. Food and Drug Administration [FDA]
Endoplasmic Reticulum (ER) plays an important role in cellular signaling, protein folding/maturation, stress response, lipid biosynthesis, calcium storage and release etc. Under stress conditions, proteins in ER misfold or unfold, and leading to the expression of ER stress responsive genes. ER stress has been associated with a variety of pathophysiological conditions such as cancer, inflammation, neurodegenerative diseases, diabetes, ischemic heart disease etc. To identify the compounds that induce ER stress response, an ER stress reporter cell line, CellSensor ESRE-bla HeLa (Life Technologies, Carlsbad, CA) containing a beta-lactamase reporter gene under control of the Endoplasmic reticulum Stress Response Element (ESRE) was used to screen Tox21 10K compound library.
Tox21 Assay Protocol Summary:
ESRE-bla HeLa cells were dispensed at 1,500 cells/6 uL of assay medium per well into black wall/clear-bottom 1536-well plates using a Multidrop Combi (ThermoFisher Scientific, Waltham, MA) dispenser. After the assay plates were incubated at 37 C and 5% CO2 for an overnight, 23 nL of compounds dissolved in DMSO, positive controls or DMSO only was transferred to the assay plate by a Pintool station (Kalypsys, San Diego, CA). The assay plates were incubated at 37 C and 5% CO2 for 5 hr. One uL of LiveBLAzer B/G FRET substrate (Life Technologies) was added using a Flying Reagent Dispenser (Aurora Discovery, San Diego, CA) and the plates were incubated at room temperature for 2 hr. Fluorescence intensity (405 nm excitation, 460 nm and 530 nm emissions) was measured using an Envision plate reader (PerkinElmer, Shelton, CT).
A general note: In qHTS, concentration-response curves come from the screen itself.
For the compound `Cc1ccco1`, the Potency entry is “inactive”.

With `O=C1Cc2ccccc2N1c1c(Cl)cccc1Cl`, the Potency entry is “inactive”.

Take `O=C=Nc1cccc(C(F)(F)F)c1`: the Potency entry is “inactive”.

As for `CCCCCCC(C)(C)C(=O)O`, the Potency result was “inactive”.

For `CCOC(C)=O`, the Potency entry was “inactive”.

Regarding `CC(=O)c1cc2ccccc2s1`, the Potency result was “inactive”.

Take `C=Cc1ccc(S(=O)(=O)O)cc1`: the Potency result was “inactive”.

On to `CO/N=C(/C(=O)N[C@@H]1C(=O)N2C(C(=O)O)=C(COC(N)=O)CS[C@H]12)c1ccco1`, for which the Potency entry was “inactive”.

`Brc1cc(Br)c(Oc2cc(Br)c(Br)cc2Br)cc1Br`: the Potency result is “inactive”.

In the case of `CCOC(=O)c1ccc(O)c(O)c1`, the Potency entry was “inactive”.

As to `NC1[C@H]2CN(c3nc4c(cc3F)c(=O)c(C(=O)O)cn4-c3ccc(F)cc3F)C[C@@H]12` (stereo not given in full), the Potency entry is “inactive”.

On to `OCCOCC#CCOCCO`, for which the Potency is 49 µM (active).

For the compound `Cc1ccccc1N=C(N)Nc1ccccc1C`, the Potency entry was “inactive”.

`Cc1cc(O)ccc1O`: the Potency entry was “inactive”.

Regarding `CC(C)=CCC1C(=O)N(c2ccccc2)N(c2ccccc2)C1=O`, the Potency entry was “inactive”.

With `O=c1c(O)c(-c2ccc(O)cc2)oc2cc(O)cc(O)c12`, the Potency entry was “inactive”.

`CCC(=O)OC`: the Potency entry is “inactive”.

On to `O=C(/C=C/c1ccc(O)c(O)c1)O[C@@H]1C[C@@](OC(=O)/C=C/c2ccc(O)c(O)c2)(C(=O)O)C[C@@H](O)[C@@H]1O`, for which the Potency entry was “inactive”.

Turning to `CC(CC1c2ccccc2CCc2ccccc21)CN(C)C` (stereo not given), the Potency entry is “inactive”.

Regarding `O=C(O)C[C@H](NC(=O)OCc1ccccc1)C(=O)O`, the Potency result is “inactive”.

`CC(=O)OCC[N+](C)(C)C`: the Potency entry was “inactive”.

Regarding `CC(=O)OCC(=O)NCCCOc1cccc(CN2CCCCC2)c1`, the Potency result was “inactive”.

Take `CN1CCCC(CC2c3ccccc3Sc3ccccc32)C1` (stereo not given): the Potency result was “inactive”.

For `Cc1cc(O)c(C)c(C)c1O`, the Potency entry is “inactive”.

As to `COC(=O)[C@H]1[C@H]2C[C@@H]3c4[nH]c5cc(OC)ccc5c4CCN3C[C@H]2C[C@@H](OC(=O)/C=C/c2ccc(O)c(OC)c2)[C@@H]1OC`, the Potency entry was “inactive”.

For `CC(C)(O)c1ccc(CNC(=O)c2cccnc2Oc2ccc3nonc3c2)cc1`, the Potency result is “inactive”.

In the case of `CN1C(=O)OC(C)(C)C1=O`, the Potency result is “inactive”.

For `C1COC1`, the Potency result was “inactive”.

As to `O[C@@H]1CO[C@H]2[C@@H]1OC[C@@H]2O`, the Potency result was “inactive”.

For the compound `CC(C)=CCC/C(C)=C/CC/C(C)=C/CCC(=O)OC/C=C(\C)CCC=C(C)C`, the Potency entry is “inactive”.

As to `O=c1cc(-c2ccccc2)oc2cc(O)cc(O)c12`, the Potency entry was “inactive”.

`CC(C)C[C@H](NC(=O)[C@H](CCc1ccccc1)NC(=O)CN1CCOCC1)C(=O)N[C@@H](Cc1ccccc1)C(=O)N[C@@H](CC(C)C)C(=O)[C@@]1(C)CO1`: the Potency entry is “inactive”.

With `CCn1cc(C(=O)O)c(=O)c2cc(F)c(N3CCNCC3)cc21`, the Potency entry is “inactive”.

Consider `c1ccc2sc(SN(C3CCCCC3)C3CCCCC3)nc2c1`, for which the Potency entry is “inactive”.

As to `c1ccc2c(c1)CCc1ccccc1N2`, the Potency entry is “inactive”.

Regarding `O=c1[nH]c2ccc(Cl)cc2o1`, the Potency result is “inactive”.

Turning to `CS(=O)(=O)c1ccc(-c2cn3ccccc3n2)cc1`, the Potency entry is “inactive”.

As to `Nc1nc2ccc([N+](=O)[O-])cc2s1`, the Potency result was “inactive”.

Consider `O=C(O)CCCCCCCCCCCBr`, for which the Potency entry was “inactive”.

In the case of `Cc1ccc2c(Br)cc(Br)c(O)c2n1`, the Potency result is “inactive”.

These data come from PubChem BioAssay (Tox21).
